# According to article PMC5540273 (PLoS ONE, 2017):
# Read-outs that look alike come from different tables or passages of the source.
# Key:
# [1] = system: ROCK2; details: n = 1
# [2] = system: RPS6KA4(Kin.Dom.1-N-terminal); details: n = 1
# [3] = system: RPS6KA4(Kin.Dom.2-C-terminal); details: n = 1
# [4] = system: RIOK1; details: concentration: 1 μM, replicates: in singlicate; n = 1
# [5] = system: RIOK2; details: concentration: 1 μM, replicates: in singlicate; n = 1
# [6] = system: RIOK3; details: concentration: 1 μM, replicates: in singlicate; n = 1
# [7] = system: RIPK1; details: concentration: 1 μM, replicates: in singlicate; n = 1
# [8] = system: RIPK2; details: concentration: 1 μM, replicates: in singlicate; n = 1
# [9] = system: RIPK4; details: concentration: 1 μM, replicates: in singlicate; n = 1
# [10] = system: RIPK5; details: concentration: 1 μM, replicates: in singlicate; n = 1
# [11] = system: ROCK1; details: concentration: 1 μM, replicates: in singlicate; n = 1
# [12] = system: ROS1; details: concentration: 1 μM, replicates: in singlicate; n = 1
# [13] = system: RPS6KA5(Kin.Dom.1-N-terminal); details: concentration: 1 μM, replicates: in singlicate; n = 1
# [14] = system: RPS6KA5(Kin.Dom.2-C-terminal); details: concentration: 1 μM, replicates: in singlicate; n = 1
# [15] = system: T1, RSK1(Kin.Dom.1-N-terminal); details: concentration: 1 μM, replicates: in singlicate; n = 1
# T1 construct: gene RPS6KA1
# [16] = system: T2, RSK1(Kin.Dom.2-C-terminal); details: concentration: 1 μM, replicates: in singlicate; n = 1
# T2 construct: gene RPS6KA1
# [17] = system: T3, RSK2(Kin.Dom.1-N-terminal); details: concentration: 1 μM, replicates: in singlicate; n = 1
# T3 construct: gene RPS6KA3
# [18] = system: T4, RSK2(Kin.Dom.2-C-terminal); details: concentration: 1 μM, replicates: in singlicate; n = 1
# T4 construct: gene RPS6KA3
# [19] = system: T5, RSK3(Kin.Dom.1-N-terminal); details: concentration: 1 μM, replicates: in singlicate; n = 1
# T5 construct: gene RPS6KA2
# [20] = system: T6, RSK3(Kin.Dom.2-C-terminal); details: concentration: 1 μM, replicates: in singlicate; n = 1
# T6 construct: gene RPS6KA2
# [21] = concentration: 1 μM, replicates: in singlicate
# 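Note: KINOMEscan kinase panel screen.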
compound,measurement,setting,value
CCn1c(-c2nonc2N)nc2c(C#CC(C)(C)O)ncc(OCCCCN)c21.O=C(O)C(F)(F)F.O=C(O)C(F)(F)F [GSK507274],%Inh,[1]; 1 µM,95.3%
same,%Inh,[2]; 1 µM,10%
same,%Inh,[3]; 1 µM,99%
Cl.c1ccc(-c2ccc3c(Nc4ccc5[nH]ccc5c4)ccnc3c2)nc1 [GW440138],%Inh,[4],4%
same,%Inh,[5],0%
same,%Inh,[6],0%
same,%Inh,[7],0%
same,%Inh,[8],78%
same,%Inh,[9],19%
same,%Inh,[10],0%
same,%Inh,[11],23%
same,%Inh,[1]; [21],43%
same,%Inh,[12],0%
same,%Inh,[2]; [21],0%
same,%Inh,[3]; [21],0%
same,%Inh,[13],0%
same,%Inh,[14],3%
same,%Inh,[15],0%
same,%Inh,[16],0%
same,%Inh,[17],0%
same,%Inh,[18],0%
same,%Inh,[19],0%
same,%Inh,[20],15%
Clc1ccc(-c2nn3ncccc3c2-c2ccnc(Nc3ccc4c(c3)OCCO4)n2)cc1 [GW829116],%Inh,[4],0%
same,%Inh,[5],0%
same,%Inh,[6],0%
same,%Inh,[7],0%
same,%Inh,[8],83%
same,%Inh,[9],0%
same,%Inh,[10],0%
same,%Inh,[11],37%
same,%Inh,[1]; [21],0%
same,%Inh,[12],0%
same,%Inh,[2]; [21],4%
same,%Inh,[3]; [21],0%
same,%Inh,[13],0%
same,%Inh,[14],8%
same,%Inh,[15],18%
same,%Inh,[16],32%
same,%Inh,[17],23%
same,%Inh,[18],0%
same,%Inh,[19],0%
same,%Inh,[20],0%
COc1cc(Nc2nccc(N3CCC(NC(=O)c4cc5ccccc5s4)C3)n2)cc(OC)c1OC (stereo not drawn) [GSK1379760],%Inh,[4],76%
same,%Inh,[5],14%
same,%Inh,[6],53%
same,%Inh,[7],24%
same,%Inh,[8],7%
same,%Inh,[9],0%
same,%Inh,[10],0%
same,%Inh,[11],0%
same,%Inh,[1]; [21],14%
same,%Inh,[12],45%
same,%Inh,[2]; [21],0%
same,%Inh,[3]; [21],0%
same,%Inh,[13],5%
same,%Inh,[14],4%
same,%Inh,[15],16%
same,%Inh,[16],46%
same,%Inh,[17],0%
same,%Inh,[18],18%
same,%Inh,[19],0%
same,%Inh,[20],0%
COc1cccc(C2=C(Nc3ccc(Cl)c(C(=O)O)c3)C(=O)NC2=O)c1 [SB-390769],%Inh,[4],0%
same,%Inh,[5],0%
same,%Inh,[6],5%
same,%Inh,[7],0%
same,%Inh,[8],21%
same,%Inh,[9],7%
same,%Inh,[10],100%
same,%Inh,[11],28%
same,%Inh,[1]; [21],12%
same,%Inh,[12],0%
same,%Inh,[2]; [21],17%
same,%Inh,[3]; [21],0%
same,%Inh,[13],13%
same,%Inh,[14],0%
same,%Inh,[15],29%
same,%Inh,[16],0%
same,%Inh,[17],100%
same,%Inh,[18],20%
same,%Inh,[19],14%
same,%Inh,[20],0%
CC(=O)Nc1nc2cnc(Nc3cc(NC(=O)c4cccc(C5(C#N)CC5)c4Cl)ccc3C)nc2s1,%Inh,[4],15%
same,%Inh,[5],5%
same,%Inh,[6],3%
same,%Inh,[7],2%
same,%Inh,[8],0%
same,%Inh,[9],0%
same,%Inh,[10],15%
same,%Inh,[11],5%
same,%Inh,[1]; [21],0%
same,%Inh,[12],0%
same,%Inh,[2]; [21],0%
same,%Inh,[3]; [21],0%
same,%Inh,[13],14%
same,%Inh,[14],5%
same,%Inh,[15],0%
same,%Inh,[16],25%
same,%Inh,[17],0%
same,%Inh,[18],0%
same,%Inh,[19],0%
same,%Inh,[20],10%
Cl.NC(=O)c1cccc(Nc2nccc(Nc3ccc(Oc4c(Cl)cccc4Cl)c(Cl)c3)n2)c1 [GW659009],%Inh,[4],56%
same,%Inh,[5],53%
same,%Inh,[6],51%
same,%Inh,[7],0%
same,%Inh,[8],84%
same,%Inh,[9],0%
same,%Inh,[10],10%
same,%Inh,[11],0%
same,%Inh,[1]; [21],10%
same,%Inh,[12],0%
same,%Inh,[2]; [21],0%
same,%Inh,[3]; [21],0%
same,%Inh,[13],0%
same,%Inh,[14],5%
same,%Inh,[15],0%
same,%Inh,[16],0%
same,%Inh,[17],0%
same,%Inh,[18],5%
same,%Inh,[19],3%
same,%Inh,[20],0%
Cn1cc(-c2ccc3c(c2)CCN3C(=O)Cc2cccc(F)c2)c2c(N)ncnc21 [GSK2603358],%Inh,[4],7%
same,%Inh,[5],0%
same,%Inh,[6],0%
same,%Inh,[7],99.7%
same,%Inh,[8],34%
same,%Inh,[9],5%
same,%Inh,[10],62%
same,%Inh,[11],9%
same,%Inh,[1]; [21],64%
same,%Inh,[12],21%
same,%Inh,[2]; [21],7%
same,%Inh,[3]; [21],0%
same,%Inh,[13],35%
same,%Inh,[14],0%
same,%Inh,[15],20%
same,%Inh,[16],3%
same,%Inh,[17],0%
same,%Inh,[18],0%
same,%Inh,[19],20%
same,%Inh,[20],0%
COC(=O)Nc1nc2cc(Oc3ccc(NC(=O)Nc4cc(C(F)(F)F)ccc4F)cn3)ccc2[nH]1.Cl.Cl [GW681170],%Inh,[4],0%
same,%Inh,[5],0%
same,%Inh,[6],14%
same,%Inh,[7],41%
same,%Inh,[8],58%
same,%Inh,[9],0%
same,%Inh,[10],0%
same,%Inh,[11],51%
same,%Inh,[1]; [21],46%
same,%Inh,[12],27%
same,%Inh,[2]; [21],9%
same,%Inh,[3]; [21],0%
same,%Inh,[13],21%
same,%Inh,[14],7%
same,%Inh,[15],0%
same,%Inh,[16],50%
same,%Inh,[17],0%
same,%Inh,[18],0%
same,%Inh,[19],0%
same,%Inh,[20],17%
Nc1ncc(-c2ccc3nccc(-c4ccncc4)c3c2)cc1S(=O)(=O)N1CCOCC1 [GSK1627798],%Inh,[4],30%
same,%Inh,[5],39%
same,%Inh,[6],17%
same,%Inh,[7],0%
same,%Inh,[8],1%
same,%Inh,[9],4%
same,%Inh,[10],0%
same,%Inh,[11],0%
same,%Inh,[1]; [21],0%
same,%Inh,[12],15%
same,%Inh,[2]; [21],0%
same,%Inh,[3]; [21],0%
same,%Inh,[13],18%
same,%Inh,[14],0%
same,%Inh,[15],14%
same,%Inh,[16],0%
same,%Inh,[17],0%
same,%Inh,[18],0%
same,%Inh,[19],7%
same,%Inh,[20],0%
